Experimental data: article PMC11062922 (Nature Chemical Biology, 2023)
Like-named read-outs stand apart in the source and are kept apart here.

How the values were obtained:
Design in all cases: species or system human, MV4-11 + K-562 + COLO205 + SK-N-BE2 + OVCAR-8
[1] = test system: FECH; conditions: read-out: apparent Kd, n = 1
[2] = test system: FLT3; conditions: read-out: apparent Kd, compound concentrations: 100 nM and 1000 nM (sheet 'Samples'), n = 1
[3] = test system: MELK; conditions: read-out: apparent Kd; compound concentrations: 100 nM and 1000 nM (sheet 'Samples'), CATDS: 0.102611877302843; n = 1
[4] = test system: MERTK; conditions: read-out: apparent Kd; compound concentrations: 100 nM and 1000 nM (sheet 'Samples'), CATDS: 0.11247191939654499; n = 1
[5] = test system: PDGFRB; conditions: read-out: apparent Kd, compound concentrations: 100 nM and 1000 nM (sheet 'Samples'), n = 1
[6] = test system: RET; conditions: read-out: apparent Kd; compound concentrations: 100 nM and 1000 nM (sheet 'Samples'), CATDS: 0.43241388330783698; n = 1
[7] = test system: SIK2; conditions: read-out: apparent Kd, n = 1
[8] = test system: PLK1; conditions: read-out: apparent Kd, n = 1
[9] = test system: VDAC3; conditions: read-out: apparent Kd; compound concentrations: 100 nM and 1000 nM (sheet 'Samples'), CATDS: 0.46722570663248902; n = 1
[10] = test system: IARS; conditions: read-out: apparent Kd; compound concentrations:100 nM and 1000 nM (sheet 'Samples'); n = 1
[11] = test system: NQO1; conditions: read-out: apparent Kd; compound concentrations:100 nM and 1000 nM (sheet 'Samples'); n = 1
[12] = test system: PIK3CD; conditions: read-out: apparent Kd; compound concentrations:100 nM and 1000 nM (sheet 'Samples'); n = 1
[13] = test system: MAP2K5; conditions: read-out: apparent Kd; compound concentrations:100 nM and 1000 nM (sheet 'Samples'); n = 1
[14] = test system: YES1; conditions: read-out: apparent Kd; compound concentrations:100 nM and 1000 nM (sheet 'Samples'); n = 1
[15] = test system: NTRK1; conditions: read-out: apparent Kd; compound concentrations:100 nM and 1000 nM (sheet 'Samples'); n = 1
[16] = test system: PDXK; conditions: read-out: apparent Kd; compound concentrations:100 nM and 1000 nM (sheet 'Samples'); n = 1
[17] = test system: GAK; conditions: read-out: apparent Kd; compound concentrations:100 nM and 1000 nM (sheet 'Samples'); n = 1
[18] = test system: SIK3; conditions: read-out: apparent Kd; compound concentrations:100 nM and 1000 nM (sheet 'Samples'); n = 1
[19] = test system: ZAK; conditions: read-out: apparent Kd; compound concentrations:100 nM and 1000 nM (sheet 'Samples'); n = 1
[20] = compound concentrations:100 nM and 1000 nM (sheet 'Samples')

COc1cc2c(cc1OC)C(=C(Nc1ccccc1)c1cccc(CN)c1)C(=O)N2 [BIBF0846CL]
potency estimated from few doses ([1]; compound concentrations: 100 nM and 1000 nM (sheet 'Samples'), CATDS: 0.35888442724353598): 62.1 nM | potency estimated from few doses ([2]; CATDS: 0.119493571435742): 829 nM | potency estimated from few doses [3]: 1410 nM | potency estimated from few doses [4]: 1010 nM | potency estimated from few doses ([5]; CATDS: 0.104628993679762): 1310 nM | potency estimated from few doses [6]: 45.3 nM | potency estimated from few doses ([7]; compound concentrations: 100 nM and 1000 nM (sheet 'Samples'), CATDS: 0.136273413737004): 560 nM

NC(=O)c1sc(-n2cnc3ccccc32)cc1OCc1ccccc1F [GSK1024306A]
potency estimated from few doses ([1]; compound concentrations: 100 nM and 1000 nM (sheet 'Samples'), CATDS: 0.40591450620250102): 2130 nM | potency estimated from few doses ([8]; compound concentrations: 100 nM and 1000 nM (sheet 'Samples'), CATDS: 0.65086071220868402): 781 nM

Cc1nnc(-c2cccc(-c3ccc(C(=O)NCC4CC4)cc3)c2)o1 [GW734508X]
potency estimated from few doses ([1]; compound concentrations: 100 nM and 1000 nM (sheet 'Samples'), CATDS: 0.53771916993111701): 1500 nM | potency estimated from few doses [9]: 1990 nM

COc1cc2ncn(-c3cc(OCc4ccc(S(C)(=O)=O)cc4)c(C(N)=O)s3)c2cc1OC [GW869979X]
potency estimated from few doses [1, 20]: 2080 nM | potency estimated from few doses [10]: 2020 nM | potency estimated from few doses [11]: 2010 nM | potency estimated from few doses [12]: 120 nM | potency estimated from few doses [8, 20]: 1110 nM

Cl.O=C(O[C@H]1CN[C@H](C#Cc2cc3ncnc(Nc4ccc5c(cnn5Cc5ccccc5)c4)c3s2)C1)N1CCOCC1 [GSK200398A_KCGS]
potency estimated from few doses [13]: 2200 nM

COc1cc2ncnc(Nc3ccc4c(cnn4Cc4ccccc4)c3)c2cc1OC.Cl [GW282449A]
potency estimated from few doses [13]: 1120 nM | potency estimated from few doses [14]: 1110 nM

Cl.c1ccc(Cc2nc3ccc(Nc4ncnc5ccccc45)cc3[nH]2)cc1 [GR269666A_KCGS]
potency estimated from few doses [15]: 1110 nM | potency estimated from few doses [16]: 1550 nM

COc1ccc(Nc2ncc(-c3ccccc3)o2)cc1OC.Cl [GW575533A]
potency estimated from few doses ([2]; CATDS: 0.92036474930911705): 4.09 nM | potency estimated from few doses ([5]; CATDS: 0.343232825956933): 90.5 nM

CNS(=O)(=O)c1ccc(N(C)C)c(Nc2ncnc3cc(OC)c(OC)cc23)c1 [GSK114]
potency estimated from few doses [17]: 28.1 nM | potency estimated from few doses [13]: 12.7 nM | potency estimated from few doses [7, 20]: 639 nM | potency estimated from few doses [18]: 1350 nM | potency estimated from few doses [19]: 646 nM
